Experimental data taken from PubChem BioAssay (NCATS).
Inconclusive results are not listed. The source made the active and inactive calls. The call rests on the fitted dose curve; in most records, active means well fitted cell-killing curve with a large enough effect; inconclusive means small, poorly fitted or top-dose-only effect; inactive means flat fitted curve, though single readings scatter.

assay: Cell Viability - LYMP2-023 (AID 975); conditions: LYMP2-023 lymphoblastoid cell viability; series mostly up to 92.2 µM; activity change, negative = cytotoxicity: at the top concentration; further: nearly all actives have a fitted effect of over 55% in size;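 on activity change, negative = cytotoxicity: plate controls were DMSO only for no effect and 92 µM tetraoctylammonium bromide control for full effect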
From the text: NIH Chemical Genomics Center [NCGC]
NIH Molecular Libraries Screening Centers Network [MLSCN]
National Institutes of Environmental Health Sciences [NIEHS]
National Toxicology Program [NTP]
We have developed a 1536-well cell-based assay for quantitative high throughput screening (qHTS) against a number of cell lines to determine in vitro cytotoxicity of small molecules. This particular assay uses a human lymphoblastoid cell line (LYMP2-023) purchased from Coriell Institute for Medical Research.
NCGC Assay Protocol Summary:
The CellTiter-Glo luminescent cell viability assay (Promega) is a homogeneous method to measure the number of viable cells in culture. The end point readout of this assay is based on quantitation of intracellular ATP, an indicator of metabolic activity, using the luciferase reaction. Luciferase catalyzes the oxidation of beetle Luciferin to oxyluciferin and light in the presence of ATP. The luminescent signal is proportional to amount of ATP present.
Using the CellTiter-Glo luminescent cell viability assay, the amount of cellular ATP was measured in the lymphoblastoid cell line with complete culture medium following compound treatment for 24 hours. The assay was performed in opaque white Kalypsys 1536-well plates. In the screen, tetraoctylammonium bromide was used as positive control. Library compounds were measured for their ability to cause acute toxicity in the cell line, as reflected by a decrease in intracellular ATP levels, in a concentration-dependent manner. […] AC50 values were determined from concentration-response data modeled with the standard Hill equation.
qHTS protocol for CellTiter Glo lymphoblastoid cellular assay
[Step] [Parameter] [Value] [Description]
1. Reagent; 5 uL; 2500 lymphoblastoid cells/well
2. Time; 5 hr; 37 C incubation
4. Controls; 23 nL; Tetraoctylammonium bromide 6.4pM to 92 uM
5. Time; 24 hr; 37 C incubation
6. Reagent; 5 uL; CellTiter Glo reagent
7. Time; 30 min; Room Temperature
8. Detection; Luminescence; Viewlux plate reader
Keywords: cell viability, cytotoxicity, lymphoblastoid cell line, luminescence, NTPHTS, NTPHTS_NCGC, NIEHS, DSSTox, MLSMR, MLSCN, NIH Roadmap, qHTS, NCGC
Potency means the concentration at half of the fitted maximal effect.

SMILES | activity change, negative = cytotoxicity | Potency
Nc1ccc(Cl)cc1N | 0.161% (inactive) | –
COC(C)(C)CCCC(C)C/C=C/C(C)=C/C(=O)OC(C)C (stereo unspecified) | -1.01% (inactive) | –
Nc1ccc([N+](=O)[O-])cc1 | -1.09% (inactive) | –
Nc1ccc(Sc2ccc(N)cc2)cc1 | 3.36% (inactive) | –
CCOP(=O)(NC(C)C)Oc1ccc(SC)c(C)c1 (stereo unspecified) | -3.73% (inactive) | –
CN(C)NC(=O)CCC(=O)O | -7.03% (inactive) | –
O=S(=O)(c1ccc(Cl)cc1)c1ccc(Cl)cc1 | – | inactive
C=CC(=O)NCNC(=O)C=C | -2.43% (inactive) | –
CC(=O)[O][Hg][c]1ccccc1 | – | 1.26 µM (active)
O=C(O)COc1ccccc1 | -4.13% (inactive) | –
CN(C)[C@@H]1C(=O)C(C(N)=O)=C(O)[C@@]2(O)C(=O)C3=C(O)c4c(O)cccc4[C@@](C)(O)[C@H]3[C@H](O)[C@@H]12 | -10.1% (inactive) | –
Cc1cc(O)ccc1Cl | 2.07% (inactive) | –
OCCCBr | 4.2% (inactive) | –
CCOCCOC(C)=O | 2.92% (inactive) | –
O=[N+]([O-])c1c2ccccc2cc2ccccc12 | -1.54% (inactive) | –
CC(C)(O)C(=O)Nc1ccc([N+](=O)[O-])c(C(F)(F)F)c1 | 1.47% (inactive) | –
C1CCC(NC2CCCCC2)CC1 | – | inactive
Nc1ccc(Cl)cc1 | 2.38% (inactive) | –
CCCCC(CC)COC(=O)c1ccccc1C(=O)OCC(CC)CCCC (stereo unspecified) | -3.94% (inactive) | –
CCCCOC(=O)c1ccccc1C(=O)OCc1ccccc1 | -6.25% (inactive) | –
O=C(O)C(Cl)Cl | -0.902% (inactive) | –
CCCCCCCCc1ccc(O)cc1 | 5.71% (inactive) | –
O=[N+]([O-])c1cc([N+](=O)[O-])c2ccccc2c1 | -6.78% (inactive) | –
c1cc2ccc3cccc4ccc(c1)c2c34 | -6.2% (inactive) | –
COc1ccc(C(c2ccc(OC)cc2)C(Cl)(Cl)Cl)cc1 | – | inactive
O=[N+]([O-])c1c(Cl)c(Cl)cc(Cl)c1Cl | -1.17% (inactive) | –
